Results filed as inconclusive are left out. The source made the active and inactive calls. Unless noted, calls follow the shape of the dose curve; as a rule, active = well fitted curve in the direction sought with a large enough effect; inconclusive = small, poorly fitted or top-dose-only effect, or another doubt; inactive = no such curve, though single readings can be large; an effect the other way counts as inactive or inconclusive.
Legend:
[1] = Primary qHTS for inhibitors of nuclear receptor binding SET domain protein 2 (NSD2) in an isogenic RCH-ACV NSD2 p.E1099K mutant (9B) (AID 1645876); also: nearly all actives have a fitted effect of over 70% in size; also: potency is read from the fitted curve at half-maximal effect
[2] = Primary qHTS for inhibitors of nuclear receptor binding SET domain protein 2 (NSD2) in an RCH-ACV wild type WT cells (2C) (AID 1645877); also: nearly all actives have a fitted effect of over 70% in size; also: potency is read from the fitted curve at half-maximal effect
[3] = biological target: Phospholipid hydroperoxide glutathione peroxidase GPX4 (Homo sapiens) (UniProt P36969); experiment: Primary qHTS Assay for Inhibitors of Recombinant Selenoprotein Glutathione Peroxidase 4 (GPX4) (AID 1845192); also: nearly all actives have a fitted effect of over 65% in size; also: potency is read from the fitted curve at half-maximal effect
Sequence of Phospholipid hydroperoxide glutathione peroxidase GPX4 (Homo sapiens) (P36969 whole entry, looked up): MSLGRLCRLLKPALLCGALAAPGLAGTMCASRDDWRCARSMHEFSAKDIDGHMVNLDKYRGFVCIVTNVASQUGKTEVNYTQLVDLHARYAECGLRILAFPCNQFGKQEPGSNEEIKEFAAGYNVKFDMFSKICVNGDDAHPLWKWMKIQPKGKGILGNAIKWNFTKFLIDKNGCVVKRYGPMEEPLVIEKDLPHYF
Method in brief: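 GR-coupled assay: recombinant GPX4 preincubated 30 min with compound at room temperature; final 200 nM GPX4, 1 mM GSH, 0.5 mM cumene hydroperoxide, 0.5 mM NADPH, 100 nM GR, 0.01% BSA, pH 7.5 Tris. NADPH fluorescence (340/450 nm) read at 0 and 15 min.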

[4] = qHTS drug screen for cell cycle checkpoint inhibitors in PARPi-resistant BRCA-mutant ovarian cancer cell lines. (AID 1963452; calls by dose curve); conditions: PEO1/OlaR viability, CellTiter-Glo luminescence, 96 h, stronger effect = lower value
Method in brief: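 PEO1, PEO4 and PEO1/OlaR ovarian cancer cells, 600 per well, exposed 96 h at 37C to a dilution series. Viability read by CellTiter-Glo luminescence, normalized to DMSO and empty wells; activity summarized as Z-AUC.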

[5] = biological target: Glutathione peroxidase 1 (Homo sapiens) (UniProt P07203); experiment: Primary qHTS Assay for Inhibitors of Recombinant Selenoprotein Glutathione Peroxidase 1 (GPX1) (AID 1845191); also: nearly all actives have a fitted effect of over 65% in size
Sequence of Glutathione peroxidase 1 (Homo sapiens) (P07203 whole entry, looked up): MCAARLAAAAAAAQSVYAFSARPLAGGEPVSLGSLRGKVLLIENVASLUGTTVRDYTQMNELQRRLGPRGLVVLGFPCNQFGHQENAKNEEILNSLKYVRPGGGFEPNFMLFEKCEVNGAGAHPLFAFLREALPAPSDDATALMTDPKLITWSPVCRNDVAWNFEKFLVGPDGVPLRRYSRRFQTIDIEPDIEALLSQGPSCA
Method in brief: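 GR-coupled assay: compounds preincubated 30 min at room temperature with GPX1, then reaction started with CHP; final 10 nM GPX1, 1 mM GSH, 0.5 mM CHP, 0.5 mM NADPH, 100 nM GR, 0.01% BSA, pH 7.5 Tris buffer. NADPH fluorescence (340/450 nm) read at 0 and 15 min.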

[6] = NCATS anti-infectives library activity on HEK293 viability as a counter-qHTS vs the C. elegans viability qHTS (AID 1745854);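 also: HEK293 cells exposed to compounds for 24 hr before the viability read; % is scaled to controls: 0 for no effect and ±100 for the full control effect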
Method in brief: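 Cytotoxicity in human HEK293 cells is measured by ATP-dependent CellTiter-Glo luminescence following a 24 hr incubation with titrated library compounds at 37C. Top final concentration is 41.7 uM.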

[7] = measured here: PEO1 parental Z-AUC

C[C@@H]1COCCN1c1cc(-c2ccnn2C)c2ccnc(-c3ccn[nH]3)c2n1
Potency [1]: 0.209 µM (active) | Potency [2]: 0.186 µM (active) | Potency [3]: 20.2 µM (active) | Z-AUC [4]: -0.499 (inactive) | Z-AUC [4, 7]: -1.38 | Z-AUC ([4]; measured here: PEO4 Z-AUC): -1.35

CNC(=O)CCc1cc(-c2ccc(-c3ccc(C(F)(F)F)cc3)cc2)n(-c2ccc(N3CCNCC3)cc2)n1
Potency [2]: inactive | Potency [3]: inactive | Z-AUC [4]: 1.07 (inactive) | Z-AUC [4, 7]: -0.284 | Z-AUC ([4]; measured here: PEO4 Z-AUC): 0.197

CN1CCN(CCCNc2ncc(Cl)c(-c3cc4c(C(=O)NC5CC5)cccc4s3)n2)CC1
Potency [2]: 23.5 µM (active) | Potency [5]: inactive | Z-AUC [4]: -0.322 (inactive) | Z-AUC [4, 7]: -0.452 | Z-AUC ([4]; measured here: PEO4 Z-AUC): -0.0901

COc1ccc(S(=O)(=O)N2CCc3cccc(-c4ccncc4)c32)cc1
Potency [1]: 0.833 µM (active) | Potency [2]: 0.934 µM (active) | Potency [3]: inactive | Z-AUC [4]: -1.73 (inactive) | Z-AUC [4, 7]: -1.49 | Z-AUC ([4]; measured here: PEO4 Z-AUC): -1.55

Cc1cc(O[C@@H](CCC(F)(F)F)c2ccc(C(=O)NCCC(=O)O)cc2)cc(C)c1-c1ccc(C(C)(C)C)cc1
Potency [2]: inactive | Potency [5]: inactive | Z-AUC [4]: 0.000666 (inactive) | Z-AUC [4, 7]: 0.0877 | Z-AUC ([4]; measured here: PEO4 Z-AUC): -0.261

CC(C)(C)S(=O)(=O)c1ccc2nccc(Nc3n[nH]c4ccc(F)cc34)c2c1
Potency [1]: 13.2 µM (active) | Potency [5]: inactive | Potency [3]: inactive | Z-AUC [4]: -0.44 (inactive) | Z-AUC [4, 7]: -0.407 | Z-AUC ([4]; measured here: PEO4 Z-AUC): -0.499

CCC[C@H](NC(=O)[C@@H]1[C@H]2CCC[C@H]2CN1C(=O)[C@@H](NC(=O)[C@@H](NC(=O)c1cnccn1)C1CCCCC1)C(C)(C)C)C(=O)C(=O)NC1CC1
Potency [2]: 5.9 µM (active) | outcome [6]: inactive | Potency [3]: inactive | Z-AUC [4]: 1.49 (inactive) | Z-AUC [4, 7]: 0.769 | Z-AUC ([4]; measured here: PEO4 Z-AUC): 0.725

C[n+]1ccc(-c2c3nc(c(-c4cc[n+](C)cc4)c4ccc([nH]4)c(-c4cc[n+](C)cc4)c4nc(c(-c5cc[n+](C)cc5)c5ccc2[nH]5)C=C4)C=C3)cc1
Potency [2]: inactive

Cc1noc(C)c1-c1ccc(-c2cc(C(N)=O)c(NC(N)=O)s2)c(O[C@H]2CCNC2)c1
Potency [1]: 16.6 µM (active) | Potency [2]: 14.8 µM (active) | Z-AUC [4]: -0.139 (inactive) | Z-AUC [4, 7]: -0.81 | Z-AUC ([4]; measured here: PEO4 Z-AUC): -0.908

NC(=O)c1cc(F)cc2c1C(=O)N(C1CCN(C3CCC(F)(F)CC3)CC1)C2
Potency [1]: inactive | outcome [6]: inactive | Potency [5]: inactive | Potency [3]: inactive | Z-AUC [4]: -0.257 (inactive) | Z-AUC [4, 7]: -0.805 | Z-AUC ([4]; measured here: PEO4 Z-AUC): -0.459

C[C@@H]1CC2C3C[C@H](F)C4=CC(=O)C=C[C@]4(C)[C@@]3(F)[C@@H](O)C[C@]2(C)[C@@]1(OC(=O)c1ccco1)C(=O)SCF (stereo partly drawn)
Potency [2]: inactive | Potency [5]: inactive | Z-AUC [4]: 0.16 (inactive) | Z-AUC [4, 7]: 0.658 | Z-AUC ([4]; measured here: PEO4 Z-AUC): -0.282

CCN1C(=O)N2Cc3cc(OC)cc(OC)c3[C@@H](C)C=C2C12CCN(Cc1cc(C)cc(C)c1)CC2
Potency [2]: 18.6 µM (active) | Potency [5]: inactive | Potency [3]: inactive | Z-AUC [4]: -1 (inactive) | Z-AUC [4, 7]: -1.06 | Z-AUC ([4]; measured here: PEO4 Z-AUC): -1.16
